Reference: PubChem BioAssay (Tox21)
Records with an inconclusive call do not appear. Activity calls are given as the source filed them. Unless noted, the call rests on the fitted dose curve; in most records, active means well fitted curve in the direction sought with a large enough effect in the repeat runs; inconclusive means weak or mixed curves; inactive means no such curve, though single readings can be large; an effect the other way counts as inactive or inconclusive. Where a SMILES comes first, the peptide text is derived from it.

Columns and labels:
[1] = qHTS assay to identify small molecule antagonists of the estrogen receptor beta (ER-beta) signaling pathway - cell viability counter screen (AID 1259382);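 further: HEK293T cells carrying ER-beta-UAS-bla reporter stimulated with estradiol; series mostly up to about 92 µM; nearly all actives have a fitted effect of over 55% in size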
In short: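 ER-beta-UAS-bla HEK293T cells (2,000/well, 2% charcoal-stripped FBS) were pre-incubated 6 hr at 37C, then given compound plus 1nM final 17-beta-estradiol for 16 hr. Viability was read in the same wells by CellTiter-Glo luminescence after 30 min at room temperature.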

[2] = qHTS assay to identify small molecule agonists of the estrogen receptor alpha (ER-alpha) signaling pathway in the presence of an antagonist - cell viability counter screen (AID 1259386);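 further: series mostly up to about 92 µM; cells exposed to compounds for 22 h at 37 °C before the viability read; nearly all actives have a fitted effect of over 30% in size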
In short: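 VM7Luc4E2 cells (endogenous full-length ER-alpha, 4×ERE-luciferase) were held 5 days in phenol red-free medium with 10% charcoal-stripped FBS, plated, then given 10.0nM ICI-182,780 and compounds at 15 concentrations for 22hr at 37C; viability read by CellTiter-Fluor fluorescence.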

[3] = biological target: Progesterone receptor (Homo sapiens) (UniProt P06401); test: qHTS assay to identify small molecule agonists of the progesterone receptor (PR) signaling pathway (AID 1346784; calls by dose curve; further: nearly all actives have a fitted effect of over 30% in size)
In short: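 Fluorescence from LiveBLAzer B/G FRET substrate cleavage (2 hr, RT) reported PR activation in PR-UAS-bla HEK 293T cells treated 16 hr at 37C/5% CO2 with compounds; medium contained 2% charcoal-stripped FBS.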

[4] = biological target: Progesterone receptor (Homo sapiens) (UniProt P06401); test: qHTS assay to identify small molecule antagonists of the progesterone receptor (PR) signaling pathway (AID 1346795; active means well fitted inhibition curve with a large enough effect in the signal ratio in the repeat runs, not every such curve was filed as active; the % refers to the signal ratio; further: potency means the concentration at half of the fitted maximal effect)
In short: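 Fluorescence intensity measured 2 hr after adding beta-lactamase FRET substrate to PR-UAS-bla HEK293T cells that had been co-treated 16 hr with compound and 1 nM R5020 (final concentration) in 2% charcoal-stripped FBS.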

[5] = qHTS assay to identify small molecule agonists of the progesterone receptor (PR) signaling pathway - cell viability counter screen (AID 1346799; calls by dose curve; further: nearly all actives have a fitted effect of over 45% in size)
In short: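 In parallel with the beta-lactamase readout, cytotoxicity toward PR-UAS-bla HEK293T cells was measured by CellTiter-Glo luminescence following 16 hr compound incubation in 2% charcoal-stripped FBS medium.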

[6] = qHTS assay to identify small molecule antagonists of the TGF-beta/Smad signaling pathway - cell viability counter screen (AID 1346824); further: nearly all actives have a fitted effect of over 50% in size
In short: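 SBE-bla HEK 293T cells were plated overnight at 37 C, then given compounds in DMSO plus TGF-beta1 (added as 0.25 ng/mL solution) for 5 hr. After the bla read, CellTiter-Glo was added to the same wells and luminescence read after 30 min at room temperature.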

[7] = qHTS assay to identify small molecule agonists of the TGF-beta/Smad signaling pathway - cell viability counter screen (AID 1346829); further: top concentration of the series differs between compounds; nearly all actives have a fitted effect of over 45% in size
In short: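 CellTiter-Glo luminescence readout; SBE-bla HEK 293T cells, overnight plating, compound 5 hr at 37 C/5% CO2, then bla substrate 2 hr RT, then CellTiter-Glo 30 min RT.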

[8] = qHTS assay to identify small molecule agonists of the TGF-beta/Smad signaling pathway (AID 1346859; active means well fitted activation curve with a large enough effect in the signal ratio in the repeat runs, not every such curve was filed as active; the % refers to the signal ratio; further: series mostly up to about 77 µM)
In short: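 After overnight seeding, SBE-bla HEK 293T cells are dosed with compounds in DMSO and kept 5 hr at 37 C, 5% CO2. LiveBLAzer-type FRET substrate is then applied for 2 hr at room temperature.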

[9] = biological target: Thyrotropin-releasing hormone receptor (Homo sapiens) (UniProt P34981); test: qHTS assay to identify small molecule antagonists of the thyrotropin-releasing hormone receptor (TRHR) signaling pathway (AID 1346877; active means well fitted inhibition curve with a large enough effect in the repeat runs, not every such curve was filed as active; further: series mostly up to about 51 µM)
In short: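 TRHR-expressing HEK293 cells were seeded, cultured 18 h at 37 °C, then loaded with calcium dye for 2 h. Compounds were pre-incubated 5 min at room temperature before 1 nM TRH (final) was added, and kinetic fluorescence was recorded for 3 min.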

[10] = biological target: Thyrotropin-releasing hormone receptor (Homo sapiens) (UniProt P34981); test: qHTS assay to identify small molecule agonists of the thyrotropin-releasing hormone receptor (TRHR) signaling pathway (AID 1346891; calls by dose curve; further: series mostly up to about 58 µM)
In short: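 Compounds were tested as agonists at 15 concentrations, in triplicate, on TRHR-Hek293 cells; calcium-sensitive dye fluorescence was recorded for 3 min following addition.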

[11] = Human pregnane X receptor (PXR) small molecule agonists, qHTS cell viability counter screen (AID 1346977); further: nearly all actives have a fitted effect of over 50% in size
In short: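 Viability counter screen: CellTiter-Fluor signal in PXR-Luc HepG2 cells, 24hr compound exposure, 37C, 5% CO2.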

[12] = Caspase-3/7 induction in HepG2 cells by small molecules, qHTS assay (AID 1346978); further: nearly all actives have a fitted effect of over 15% in size
In short: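 Wild-type HepG2 cells (2,000/well) were settled 5 h at 37 C, 5% CO2, then exposed to compounds in DMSO for 17 h. Caspase-3/7 activity was read by luminescence 30 min after adding Caspase-Glo 3/7 reagent at room temperature.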

[13] = Caspase-3/7 induction in CHO-K1 cells by small molecules, qHTS cell viability counter screen (AID 1346979); further: nearly all actives have a fitted effect of over 35% in size
In short: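 Viability readout by fluorescence (CellTiter-Fluor) on wild-type CHO-K1 cells exposed for 16hr at 37C and 5% CO2 to compounds delivered in DMSO; reagent incubated 1hr before reading.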

[14] = Caspase-3/7 induction in CHO-K1 cells by small molecules, qHTS assay (AID 1346980); further: nearly all actives have a fitted effect of over 15% in size
In short: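 Wild-type cells were seeded at 1,500 per well and settled 5 hr at 37 C, 5% CO2, then exposed to DMSO-dissolved compounds for 17 hr. Caspase-Glo 3/7 reagent was added, and luminescence was read after 30min at room temperature.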

[15] = biological target: Nuclear receptor subfamily 1 group I member 2 (Homo sapiens) (UniProt O75469); test: Human pregnane X receptor (PXR) small molecule agonists, qHTS assay (AID 1346982); further: nearly all actives have a fitted effect of over 35% in size; further: potency means the concentration at half of the fitted maximal effect
In short: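 PXR-Luc HepG2 cells (CYP3A4 promoter-driven luciferase) were seeded in medium with 5% charcoal-stripped FBS, left 5 hr at 37 C, then exposed to compounds in DMSO for 24 hr. Luminescence was read after ONE-Glo addition.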

[16] = qHTS assay to identify small molecule agonists or antagonists of the thyroid stimulating hormone receptor (TSHR) signaling pathway - wild type cell line counter screen (AID 1259384; calls by dose curve)
In short: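 Wild-type HEK293 cells were plated 18 h at 37 C/5% CO2, pin-dosed with compound plus Ro20-1724 medium, held 30 min at room temperature, then given cAMP-d2 and anti-cAMP-cryptate; fluorescence was read after 1 h. Fifteen concentrations, triplicate.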

[17] = biological target: Thyrotropin receptor (Homo sapiens) (UniProt P16473); test: qHTS assay to identify small molecule antagonists of the thyroid stimulating hormone receptor (TSHR) signaling pathway (AID 1259385; calls by dose curve; further: nearly all actives have a fitted effect of over 20% in size)
In short: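 TSHR-HEK293 cells were plated and held 18 h at 37C/5% CO2, then given compound plus Ro20-1724 and stimulated with TSH at 1.5 ng/mL final. After 30 min at room temperature, cAMP was detected with cAMP-d2/anti-cAMP-cryptate (1 h) by fluorescence.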

[18] = Caspase-3/7 induction in HepG2 cells by small molecules, qHTS cell viability counter screen (AID 1346981); further: series mostly up to about 92 µM; nearly all actives have a fitted effect of over 30% in size
In short: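 Wild-type HepG2 cells (2,000/well) were allowed to settle for 5 hr at 37 C, 5% CO2, then dosed with compounds in DMSO by pin transfer. After 16 hr at 37 C, CellTiter-Fluor was added and fluorescence read 1 hr later.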

[19] = qHTS assay to identify small molecule antagonists of the progesterone receptor (PR) signaling pathway - cell viability counter screen (AID 1346798); further: series mostly up to about 92 µM; nearly all actives have a fitted effect of over 50% in size
In short: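 CellTiter-Glo luminescence; PR-UAS-bla HEK293T, 3,000 cells/well; compound + R5020, 16 hr, 37C/5% CO2; 30 min RT before read.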
On the % scale 0 is the no-effect control and ±100 the full control effect.

Chain of Thyrotropin receptor (Homo sapiens) (P16473 whole entry, looked up): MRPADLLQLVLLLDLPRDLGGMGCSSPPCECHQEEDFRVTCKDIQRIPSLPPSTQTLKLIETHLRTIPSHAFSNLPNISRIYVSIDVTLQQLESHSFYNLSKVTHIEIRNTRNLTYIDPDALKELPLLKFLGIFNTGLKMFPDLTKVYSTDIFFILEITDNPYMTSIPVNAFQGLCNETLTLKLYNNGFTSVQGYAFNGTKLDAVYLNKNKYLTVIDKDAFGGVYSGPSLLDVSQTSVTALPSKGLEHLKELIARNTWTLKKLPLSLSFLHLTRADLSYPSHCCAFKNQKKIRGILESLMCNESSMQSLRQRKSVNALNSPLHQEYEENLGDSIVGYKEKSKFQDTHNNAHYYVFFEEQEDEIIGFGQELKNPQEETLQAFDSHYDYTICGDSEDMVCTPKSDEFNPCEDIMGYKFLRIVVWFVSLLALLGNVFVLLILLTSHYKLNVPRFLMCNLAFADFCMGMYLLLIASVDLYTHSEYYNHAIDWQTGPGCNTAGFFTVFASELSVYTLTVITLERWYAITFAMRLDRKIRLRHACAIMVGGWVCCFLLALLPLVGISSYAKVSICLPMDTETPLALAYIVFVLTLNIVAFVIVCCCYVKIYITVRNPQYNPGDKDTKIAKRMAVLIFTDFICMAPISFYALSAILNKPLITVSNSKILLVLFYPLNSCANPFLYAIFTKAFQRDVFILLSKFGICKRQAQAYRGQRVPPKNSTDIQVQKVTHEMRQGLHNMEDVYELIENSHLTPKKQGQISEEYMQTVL
Chain of Progesterone receptor (Homo sapiens) (P06401 whole entry, looked up): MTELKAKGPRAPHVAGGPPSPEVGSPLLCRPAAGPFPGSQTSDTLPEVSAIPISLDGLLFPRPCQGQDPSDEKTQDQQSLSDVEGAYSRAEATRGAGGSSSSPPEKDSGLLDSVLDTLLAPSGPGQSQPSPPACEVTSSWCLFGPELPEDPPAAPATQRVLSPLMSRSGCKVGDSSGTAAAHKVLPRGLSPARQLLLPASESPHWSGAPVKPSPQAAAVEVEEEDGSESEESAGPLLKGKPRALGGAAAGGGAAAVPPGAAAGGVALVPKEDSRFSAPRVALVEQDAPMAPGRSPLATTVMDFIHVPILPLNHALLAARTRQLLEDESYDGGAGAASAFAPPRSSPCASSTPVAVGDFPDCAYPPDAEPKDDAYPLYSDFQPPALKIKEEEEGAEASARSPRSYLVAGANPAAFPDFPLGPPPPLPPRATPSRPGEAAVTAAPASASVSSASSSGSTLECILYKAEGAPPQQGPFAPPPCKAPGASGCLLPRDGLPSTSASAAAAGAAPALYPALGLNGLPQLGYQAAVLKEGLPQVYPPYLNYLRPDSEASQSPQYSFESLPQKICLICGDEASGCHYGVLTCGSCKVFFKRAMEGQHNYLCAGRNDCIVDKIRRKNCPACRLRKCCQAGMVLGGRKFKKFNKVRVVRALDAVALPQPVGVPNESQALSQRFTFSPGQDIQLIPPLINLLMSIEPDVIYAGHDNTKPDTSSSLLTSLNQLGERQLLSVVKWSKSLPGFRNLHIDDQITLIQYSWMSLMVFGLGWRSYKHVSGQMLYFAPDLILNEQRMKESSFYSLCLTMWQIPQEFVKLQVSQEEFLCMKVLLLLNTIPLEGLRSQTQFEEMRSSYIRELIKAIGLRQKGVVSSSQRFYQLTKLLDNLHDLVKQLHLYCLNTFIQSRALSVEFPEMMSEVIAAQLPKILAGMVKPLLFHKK
Chain of Thyrotropin-releasing hormone receptor (Homo sapiens) (P34981 whole entry, looked up): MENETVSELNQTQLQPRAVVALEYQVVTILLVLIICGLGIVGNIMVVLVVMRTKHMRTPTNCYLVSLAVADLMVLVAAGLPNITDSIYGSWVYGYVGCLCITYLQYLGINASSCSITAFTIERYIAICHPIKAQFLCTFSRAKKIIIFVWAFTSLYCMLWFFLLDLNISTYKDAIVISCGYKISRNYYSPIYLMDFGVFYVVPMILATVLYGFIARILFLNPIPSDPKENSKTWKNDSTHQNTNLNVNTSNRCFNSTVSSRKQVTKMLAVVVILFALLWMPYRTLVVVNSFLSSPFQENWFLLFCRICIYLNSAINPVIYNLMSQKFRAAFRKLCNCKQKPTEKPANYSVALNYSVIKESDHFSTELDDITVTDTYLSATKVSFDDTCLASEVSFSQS
Chain of Nuclear receptor subfamily 1 group I member 2 (Homo sapiens) (O75469 whole entry, looked up): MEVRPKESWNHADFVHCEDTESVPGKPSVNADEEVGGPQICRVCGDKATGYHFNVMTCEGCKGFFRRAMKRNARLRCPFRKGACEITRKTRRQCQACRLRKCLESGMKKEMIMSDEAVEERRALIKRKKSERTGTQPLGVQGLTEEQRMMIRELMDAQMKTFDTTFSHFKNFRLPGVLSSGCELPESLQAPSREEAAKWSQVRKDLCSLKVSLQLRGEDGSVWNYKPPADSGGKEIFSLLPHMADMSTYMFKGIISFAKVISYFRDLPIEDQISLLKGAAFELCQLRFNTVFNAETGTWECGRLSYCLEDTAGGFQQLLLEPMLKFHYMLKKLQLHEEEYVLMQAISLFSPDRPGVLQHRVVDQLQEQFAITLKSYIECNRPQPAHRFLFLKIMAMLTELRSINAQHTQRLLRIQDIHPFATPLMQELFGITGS

CC(Oc1cc(Cl)ccc1Cl)C(=O)O (configuration not stated)
inactive: outcome [1] | outcome [2] | Potency [3] | Potency [4] | outcome [5] | outcome [6] | outcome [7] | outcome [8] | outcome [9] | outcome [10] | outcome [11] | outcome [12] | Potency [13] | outcome [14] | Potency [15]

CC(=O)O[C@H]1C[C@@H]2CC[C@@]1(C)C2(C)C
inactive: outcome [1] | outcome [16] | outcome [17] | outcome [2] | Potency [3] | Potency [4] | outcome [5] | outcome [6] | outcome [7] | outcome [8] | outcome [9] | outcome [10] | outcome [11] | outcome [12] | Potency [13] | outcome [14] | outcome [18] | Potency [15]

O=S(=O)(O)c1ccc2c(N=Nc3ccc(S(=O)(=O)O)c4ccccc34)c(O)c(S(=O)(=O)O)cc2c1
inactive: activity change, negative = cytotoxicity [1] -3.29% [at 8.39 µM] | cAMP activity change [16] -0.796% [at 8.39 µM] | activity change, negative = inhibition [17] -3.96% [at 8.39 µM] | activation [3] 2.07% [at 8.39 µM] | activity change, negative = inhibition [4] -1.68% [at 8.39 µM] | activity change, negative = cytotoxicity [19] 12.1% [at 8.39 µM] | activity change, negative = cytotoxicity [5] 18.6% [at 8.39 µM] | viability change, negative = cytotoxic [6] 5.53% [at 6.97 µM] | activity change, negative = cytotoxicity [7] 12.6% [at 6.97 µM] | activation [8] 0.897% [at 6.97 µM] | caspase activation [12] -0.326% [at 8.39 µM] | caspase-3/7 activation [14] -0.308% [at 8.39 µM] | activation [15] 1.28% [at 8.39 µM]

CCCCCC/C=C/C(=O)OC
inactive: outcome [1] | outcome [17] | outcome [2] | Potency [3] | Potency [4] | outcome [19] | outcome [5] | outcome [6] | outcome [7] | outcome [8] | outcome [11] | outcome [12] | Potency [13] | outcome [14] | outcome [18] | Potency [15]

O=NN(CCCl)C(=O)NC1CCCCC1
inactive: outcome [1] | outcome [16] | outcome [2] | Potency [3] | Potency [4] | outcome [19] | outcome [5] | outcome [6] | outcome [7] | outcome [8] | outcome [9] | outcome [10] | outcome [11] | outcome [12] | Potency [13] | outcome [14] | outcome [18] | Potency [15]

O=[N+]([O-])c1c(Cl)cc(Cl)cc1Cl
inactive: outcome [1] | outcome [2] | Potency [3] | Potency [4] | outcome [5] | outcome [6] | outcome [7] | outcome [8] | outcome [9] | outcome [10] | outcome [11] | outcome [12] | Potency [13] | outcome [14] | outcome [18] | Potency [15]

CC(=O)CC(=O)Nc1ccc(C)cc1C
inactive: outcome [1] | outcome [17] | outcome [2] | Potency [3] | outcome [19] | outcome [5] | outcome [6] | outcome [7] | outcome [8] | outcome [9] | outcome [10] | outcome [11] | outcome [12] | Potency [13] | outcome [14] | outcome [18] | Potency [15]

c1ccc(B(c2ccccc2)c2ccccc2)cc1
inactive: outcome [1] | outcome [2] | Potency [3] | outcome [19] | outcome [5] | outcome [6] | outcome [7] | outcome [8] | outcome [9] | outcome [10] | outcome [11] | outcome [12] | Potency [13] | outcome [14]
active: Potency [4] 54.4 µM | Potency [15] 30.6 µM

CCCCC1CCC(O)CC1 (configuration not stated)
inactive: outcome [1] | outcome [2] | Potency [3] | Potency [4] | outcome [19] | outcome [5] | outcome [6] | outcome [7] | outcome [8] | outcome [9] | outcome [10] | outcome [11] | outcome [12] | Potency [13] | outcome [14] | outcome [18] | Potency [15]

CC(=O)N[C@@H](CO)C(=O)N[C@@H](CC(=O)O)C(=O)N[C@@H](CCCCN)C(=O)N1CCC[C@H]1C(=O)O (Ac-SDKP-OH)
inactive: outcome [1] | outcome [2] | Potency [3] | Potency [4] | outcome [19] | outcome [5] | outcome [6] | outcome [7] | outcome [8] | outcome [9] | outcome [10] | outcome [11] | outcome [12] | Potency [13] | outcome [14] | outcome [18] | Potency [15]

CC(C)CCOC(=O)c1ccccc1
inactive: outcome [1] | outcome [17] | outcome [2] | Potency [3] | Potency [4] | outcome [19] | outcome [5] | outcome [6] | outcome [7] | outcome [9] | outcome [10] | outcome [11] | outcome [12] | Potency [13] | outcome [14] | outcome [18] | Potency [15]

O=Cc1ccccc1Cl
inactive: outcome [1] | outcome [2] | Potency [3] | Potency [4] | outcome [19] | outcome [5] | outcome [6] | outcome [7] | outcome [8] | outcome [11] | outcome [12] | Potency [13] | outcome [14] | outcome [18] | Potency [15]

COc1c2occc2c(OC)c2c(=O)cc(C)oc12
inactive: outcome [1] | outcome [17] | outcome [2] | Potency [3] | Potency [4] | outcome [19] | outcome [5] | outcome [6] | outcome [7] | outcome [11] | outcome [12] | Potency [13] | outcome [14] | outcome [18]

Cc1ccc(C)c([N+](=O)[O-])c1
inactive: outcome [1] | outcome [16] | outcome [17] | outcome [2] | outcome [19] | outcome [5] | outcome [6] | outcome [7] | outcome [8] | outcome [9] | outcome [10] | outcome [11] | outcome [12] | Potency [13] | outcome [14] | outcome [18] | Potency [15]

CCCCCCCCCOC(=O)CCCCC(=O)OCCCCCCC
inactive: outcome [1] | outcome [17] | outcome [2] | Potency [3] | Potency [4] | outcome [19] | outcome [5] | outcome [6] | outcome [7] | outcome [8] | outcome [9] | outcome [10] | outcome [11] | outcome [12] | Potency [13] | outcome [14] | outcome [18] | Potency [15]

CC(N)CCCC(C)(C)O (configuration not stated)
inactive: outcome [1] | outcome [17] | outcome [2] | Potency [3] | Potency [4] | outcome [5] | outcome [6] | outcome [8] | outcome [11] | outcome [12] | Potency [13] | outcome [14] | outcome [18]
